Results: article PMC4336329 (PLoS ONE, 2015)
Among all 310,000 compounds or so, about 14,000 (4.5%) showed an effect of 50% or more. The effect is printed as a negative number. For the sample, strong results were picked, then their nearest neighbours and some compounds at random.

Target: human ether-à-go-go-related gene (hERG) potassium channel (human, UniProt Q12809)
Assay: primary screen, population patch clamp on CHO cells stably expressing hERG; higher = less effect of the substance
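Note: peak tail current of the secondary pulse compared with the same well before compound.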

Chain of human ether-à-go-go-related gene (hERG) potassium channel (Q12809 whole entry, looked up): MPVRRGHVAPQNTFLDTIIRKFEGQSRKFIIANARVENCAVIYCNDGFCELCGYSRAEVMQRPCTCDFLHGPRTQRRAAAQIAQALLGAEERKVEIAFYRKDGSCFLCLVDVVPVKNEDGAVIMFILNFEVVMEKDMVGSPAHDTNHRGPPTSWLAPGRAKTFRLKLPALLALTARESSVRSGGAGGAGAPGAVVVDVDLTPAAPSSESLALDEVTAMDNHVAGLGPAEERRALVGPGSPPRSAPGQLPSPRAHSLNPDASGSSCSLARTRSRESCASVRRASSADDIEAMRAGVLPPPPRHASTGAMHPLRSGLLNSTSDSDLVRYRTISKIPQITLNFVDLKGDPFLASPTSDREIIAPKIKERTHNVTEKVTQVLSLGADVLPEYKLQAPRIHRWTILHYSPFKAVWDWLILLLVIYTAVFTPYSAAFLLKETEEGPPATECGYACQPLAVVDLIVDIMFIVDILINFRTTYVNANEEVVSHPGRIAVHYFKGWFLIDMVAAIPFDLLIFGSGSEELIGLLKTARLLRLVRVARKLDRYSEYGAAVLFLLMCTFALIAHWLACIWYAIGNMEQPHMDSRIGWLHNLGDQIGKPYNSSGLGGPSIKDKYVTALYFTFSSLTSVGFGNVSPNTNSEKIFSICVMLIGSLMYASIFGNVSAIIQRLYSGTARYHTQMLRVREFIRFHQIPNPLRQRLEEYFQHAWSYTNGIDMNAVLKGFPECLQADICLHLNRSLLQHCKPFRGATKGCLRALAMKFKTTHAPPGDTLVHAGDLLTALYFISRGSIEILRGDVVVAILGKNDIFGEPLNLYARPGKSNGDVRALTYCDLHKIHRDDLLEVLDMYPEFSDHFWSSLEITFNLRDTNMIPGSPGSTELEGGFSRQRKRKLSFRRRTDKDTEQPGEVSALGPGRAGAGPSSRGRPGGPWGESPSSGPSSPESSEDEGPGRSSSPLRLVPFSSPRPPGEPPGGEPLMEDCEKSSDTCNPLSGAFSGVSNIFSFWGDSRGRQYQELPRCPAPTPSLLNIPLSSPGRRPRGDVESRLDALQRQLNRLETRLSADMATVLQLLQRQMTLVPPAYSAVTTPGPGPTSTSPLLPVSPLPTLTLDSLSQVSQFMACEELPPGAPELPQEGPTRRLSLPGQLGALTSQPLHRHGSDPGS

| Structure (SMILES) | hERG current change (%, negative = inhibition) at 10uM [%] |
| --- | --- |
| CC(C)Oc1ccc(CNC(=O)Oc2ccccc2)cc1 | 8.19 |
| CCOC(=O)C1(CCOc2ccccc2)CCN(Cc2ccc(C)o2)CC1 | -75 |
| CN1CCN(Cc2nnc(-c3ccccc3)o2)CC1 | 22.7 |
| O=C1/C(=C/c2ccccc2Cl)SC(=S)N1CCCC(=O)N(CCO)c1ccccc1 | -12.8 |
| C/C(O)=C/c1nc2ccccc2[nH]c1=O | -5.26 |
| Cc1ccc(NC(=O)c2cc(S(=O)(=O)c3ccccc3)ccc2Cl)cc1 | -15.4 |
| Cc1ccc2[nH]c3c(c2c1)CN(C)CC3.Cl | -5.01 |
| O=C(c1ccc(Cl)cc1)N1CCN(c2ccc([N+](=O)[O-])c(NCc3cccnc3)c2)CC1 | -50.1 |
| Cc1nn(-c2ccccc2)c(C)c1/C=N/NC(=O)c1cc(C(C)(C)C)[nH]n1 | -9.72 |
| CCOc1ccc(-n2cnnn2)cc1S(=O)(=O)NCc1ccccc1 | -71 |
| CCCCC(=O)Nc1ccc2c(c1)C(=O)NC2=O | 2.21 |
| O=C(c1cc(Cl)ccc1[N+](=O)[O-])n1cnc2ccccc21 | -11.9 |
| COCCCNC(=O)c1cc2c(-c3ccc(Cl)cc3)nn(C)c2s1 | -3.72 |
| CCN1CCN(c2c(Cl)cccc2NC(=O)c2ccc([N+](=O)[O-])o2)CC1 | -73.9 |
| NC(=O)CN1CCN(Cc2ccc3c(c2)OCO3)CC1 | 30.6 |
| O=C(Cc1cccc2ccccc12)N1CC[C@@]2(O)CCCC[C@H]2C1 | 12.5 |
| CC1=C(C(=O)Nc2ccccc2C(=O)NCCCOC(C)C)SCCO1 | 14 |
| CCC(C)(C)C1CCc2c(sc(NC(=O)c3ccoc3C)c2C(N)=O)C1 (centres unmarked) | 17.8 |
| CSc1cccc(NC(=S)N(CCN(C)C)C(C)c2ccncc2)c1 (centres unmarked) | -50.6 |
| Cc1ccc(OCC(=O)N/N=C\c2ccco2)c(C)c1 | -38 |
| Cc1ccc(-n2c(Cc3noc4ccccc34)n[nH]c2=S)cc1 | 8.59 |
| O=C(CC(c1ccccc1)c1cc(Cl)ccc1O)N1CCOCC1 (centres unmarked) | -15.1 |

| Structure (SMILES) | hERG current change (%, negative = inhibition) at 10uM [%] |
| --- | --- |
| O=C1C2(c3ccccc3)CN(CCCO)CC1(c1ccccc1)CN(CCCO)C2 | -50.4 |
| C=CCc1ccc(OCC(O)CN2CCCCC2)c(OC)c1 (centres unmarked) | -54.8 |
| COC(=O)c1ccc(CN2CCCC(C(=O)Nc3cccc(-n4cnnn4)c3)C2)cc1 (centres unmarked) | -47.7 |
| N/C(=N\OC(=O)/C=C/c1ccccc1)c1ccc(Br)cc1 | 4.83 |
| Cc1ccc(S(=O)(=O)NCC(C)n2nc(C)nc2C)cc1 (centres unmarked) | -0.542 |
| COc1cc(C)c(CNc2cccc(C)c2)cc1C | 2.74 |
| CC(C)CNC(=O)C1CCN(S(=O)(=O)c2ccc(-n3cnnn3)cc2)CC1 | -55.3 |
| CCOC(=O)C1C(=O)C=C(c2ccc(NS(C)(=O)=O)cc2)CC1c1ccco1 (centres unmarked) | -80.3 |
| CC12CCC(C(=O)N(c3cccc(Cl)c3)C1=O)C2(C)C (centres unmarked) | -4.23 |
| Cc1c(NC(=O)COc2c(F)c(F)c(F)c(F)c2F)c(=O)n(-c2ccccc2)n1C | 0.328 |
| Cc1ccc(CN2C(=O)CCC2C(=O)NCCN2CCOCC2)cc1 (centres unmarked) | 3.18 |
| O=C(CCN1C(=O)/C(=C\c2cccc(Br)c2)SC1=S)NCCCN1CCOCC1 | -63.4 |
| CC(O)CNCc1ccc(Cl)cc1Cl.Cl (centres unmarked) | 12.3 |
| Cc1nc2nc(C)c(CCC(=O)NCCC3=CCCCC3)c(C)n2n1 | 4.49 |
| CCC(CC)C(=O)NCCc1cc2c(C)ccc(C)c2[nH]c1=O | 2.39 |
| O=C(CSc1nnc(-c2ccccc2)n1C1CCCCC1)N1CCCC1 | -6.76 |
| COc1cc([N+](=O)[O-])c(C(=O)N2CCOCC2)c([N+](=O)[O-])c1 | 7.66 |
| Cc1ccnc(NC(=O)CCC(=O)N(CC(=O)NC(C)(C)C)c2ccc3c(c2)OCCO3)c1 | 17.8 |
| CCOc1ccc(CCNc2cc(C)nc3ncnn23)cc1OCC | -5 |
| CCCCCn1c(=O)[nH]c2cc(C(=O)NCCCN3CCCCC3)ccc2c1=O | -33.5 |
| Brc1ccccc1OCCCN1CCCCCC1.O=C(O)C(=O)O | -72.6 |
| CC(C(=O)OCC(=O)Nc1ccc(S(=O)(=O)N2CCCCC2)cc1)N1C(=O)c2ccccc2C1=O (centres unmarked) | -16.4 |

| Structure (SMILES) | hERG current change (%, negative = inhibition) at 10uM [%] |
| --- | --- |
| CCOC(=O)C1CCN(C(=O)COc2cc(C)c(Br)cc2C)CC1 | -54.7 |
| O=C(CN1CCOc2ccccc21)NCc1cccs1 | 8.26 |
| CCN1/C(=C\C(C)=O)Sc2ccc(OC)cc21 | 13.9 |
| O=C(CNC(=O)c1[nH]cnc1C(=O)N[C@@H](Cc1ccccc1)C(=O)OCc1ccccc1)OCc1ccccc1 | 7.48 |
| COc1ccc(CCN(C)C2CCCN(C(=O)Cn3cccn3)C2)cc1OC (centres unmarked) | -6.28 |
| O=C(Nc1ccccc1N1CCN(C(=O)c2ccccc2)CC1)c1cccc(Cl)c1 | -67.8 |
| O=C(CCNC(=O)c1ccc([N+](=O)[O-])cc1)Nc1ccc(S(=O)(=O)N2CCOCC2)cc1 | 2.67 |
| O=S(=O)(NCc1ccccc1)[C@@H]1CC2C=CC1C2 (some centres unmarked) | 1.81 |
| Cc1cccc2c1N(CCOc1ccc(C(C)(C)C)cc1)C(=O)C2=O | -7.48 |
| NC(=O)c1ccsc1NC(=O)COC(=O)C1=NNC(=O)CC1 | 8.28 |
| COc1ccc(C2CC(C(F)(F)F)n3nc(C(=O)Nc4ccc5c(c4)OCO5)cc3N2)cc1 (centres unmarked) | 10.5 |
| N#Cc1ccccc1OCCCNC1CCCC1.O=C(O)C(=O)O | -11.5 |
| COc1ccc(C(=O)C2CCN(C(=O)c3ccc(C)cc3)CC2)cc1 | -66.3 |
| O=C(O)c1ccc(N=Cc2c(O)[nH]c(=O)[nH]c2=O)cc1 | 8.59 |
| COc1ccc(S(=O)(=O)N2CCC(C(=O)N3CCc4ccccc4C3)CC2)cc1C | -19.7 |
| c1ccc(Cn2nnc3c(N4CCc5ccccc5C4)ncnc32)cc1 | -21.5 |
| O=C(O)c1ccccc1SCC(=O)N1CCCCC1 | 15.2 |
| CC1(C)CC2CN(C(=O)Cc3ccccc3)C(C)(C2)C1 (centres unmarked) | 0.0688 |
| CN1CCN(c2nc(-c3ccncc3)nc3ccccc23)CC1 | -67.4 |
| CCN(CC)CCCNC(=O)CC1Oc2ccc(C)cc2NC1=O (centres unmarked) | 0.515 |
| COc1cccc(CNCCc2cccc(F)c2)c1OC.O=C(O)C(=O)O | -5.22 |
| COc1ccc(Nc2nc(N3CCCCC3)c3ccccc3n2)cc1 | -32.9 |

| Structure (SMILES) | hERG current change (%, negative = inhibition) at 10uM [%] |
| --- | --- |
| COCCN=C1N[C@@H](c2cccc(C(F)(F)F)c2)C(C(=O)OC)=C(C)N1Cc1ccccc1 | -11.9 |
| CCC1CCCCN1C(=O)CSc1nc2ccsc2c(=O)n1Cc1ccccc1 (centres unmarked) | -78.3 |
| CC(=O)N1CCN(c2ccc(NC(=O)c3cc4ccccc4o3)cc2)CC1 | -24.5 |
| CCOC(=O)CSc1nnc(NC(=O)NC(C)C)s1 | 5.74 |
| CCOC(=O)c1c(C)[nH]c(C)c1S(=O)(=O)N1CCOCC1 | 13.8 |
| COc1ccc2[nH]c3c(c2c1)CCN[C@H]3C | -3.82 |
| CCCCN1C(=O)C(C)=C(C)C1OCCc1ccc(OC)c(OC)c1 (centres unmarked) | 18.2 |
| COc1ccccc1CNC(=O)c1ccccc1OCc1ccc(F)cc1 | -10 |
| CCn1c(CSc2nc3ccccc3s2)nnc1SCC(=O)c1ccc2c(c1)OCCO2 | -10.5 |
| COc1ccc(N(CC(O)CN2CCCCC2)S(=O)(=O)c2ccc(C)cc2)cc1 (centres unmarked) | -78.6 |
| COc1cc(OC)cc(C(=O)NC(=S)Nc2cc3oc4ccccc4c3cc2OC)c1 | 18.5 |
| O=C(Nc1c2c(nn1-c1ccccc1)CS(=O)(=O)C2)c1ccco1 | -9.21 |
| CSc1cccc(NC(=O)N2CCN(C)CC2)c1 | -31.1 |
| CCCCN(CC)Cc1ccc(CNC(=O)Nc2ccccc2)o1 | -9.65 |
| C[C@H](C(=O)NCc1ccccc1)C(=O)c1ccccc1 | 18 |
| Cn1c(SCc2nc(-c3ccc(Cl)cc3)no2)nnc1-c1ccco1 | -53.2 |
| COc1ccc(OCCOC(=O)c2cc(S(=O)(=O)N3CCOCC3)c(Cl)cc2Cl)cc1 | -17.7 |
| O=C(N/N=C/c1ccc(O)c(O)c1)NC12CC3CC(CC(C3)C1)C2 | -11.8 |
| O=C(C1CCCN(S(=O)(=O)c2ccc(Br)s2)C1)N1CCCCCC1 (centres unmarked) | -11.8 |
| Fc1cccc(Nc2ncnc3c2cnn3-c2ccccc2)c1 | 12.1 |
